# Reference: PubChem BioAssay AID504652 (National Center for Advancing Translational Sciences (NCATS), 2011)
# The whole screen tested about 360,000 compounds, of which about 11,000 (3.1%) were called active. Only a selection was taken, and actives are over-represented in it overall. Values without a mark were called inactive. Rule as the data show it: active = activity change below about -30%; inactive = the rest.
# Biological target: D(1A) dopamine receptor (Homo sapiens) (UniProt P21728)
# Assay: Antagonist of Human D 1 Dopamine Receptor: qHTS
# Conditions: HEK293 TREx D1 cells, calcium flux, dopamine EC80; at 10 µM; active compounds read low
# Outline: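 Using tetracycline-induced force-coupled D1 Hek293 cells and a calcium dye, signals were followed for 180 s after compound, then for 180 s after EC80 dopamine, to detect inhibitors.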
# % is scaled to controls: 0 for no effect and ±100 for the full control effect.
# Sequence of D(1A) dopamine receptor (Homo sapiens) (P21728 whole entry, looked up): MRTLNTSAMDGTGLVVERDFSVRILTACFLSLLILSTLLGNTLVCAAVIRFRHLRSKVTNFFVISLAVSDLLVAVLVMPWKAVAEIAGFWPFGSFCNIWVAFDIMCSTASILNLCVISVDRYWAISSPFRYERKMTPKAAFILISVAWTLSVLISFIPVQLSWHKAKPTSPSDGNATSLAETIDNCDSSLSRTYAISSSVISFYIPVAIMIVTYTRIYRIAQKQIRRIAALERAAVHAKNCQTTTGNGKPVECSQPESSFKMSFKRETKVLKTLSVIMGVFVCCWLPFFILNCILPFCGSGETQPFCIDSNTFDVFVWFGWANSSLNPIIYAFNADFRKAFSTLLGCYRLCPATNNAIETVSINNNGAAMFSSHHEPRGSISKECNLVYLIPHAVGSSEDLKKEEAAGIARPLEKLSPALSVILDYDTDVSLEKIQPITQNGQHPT
row,SMILES,"activity change, negative = inhibition"
1,CN(C(=O)CSc1nc2ccc(NC(=O)COc3ccccc3)cc2s1)c1ccccc1,-11.3%
2,CCOc1ccccc1NC(=O)Cn1nnc(C(=O)Nc2ccc(C)c(C)c2)c1N,6.21%
3,CC(=O)c1c(C)n(-c2ccc(C)cc2)c2ccc(O)cc12,-50.8% (active)
4,COc1cccc(C(=O)N(Cc2cccc(Cl)c2)Cc2ccco2)c1,-12.2%
5,COc1ccc(C)cc1NC(=O)C(=O)NCCc1sc(-c2cccc(C)c2)nc1C,-28.6%
6,CCc1ccccc1NC(=O)Cn1c(=O)n(-c2cccc(C)c2)c(=O)c2c1c1cc(OC)ccc1n2C,-1.63%
7,COc1ccc(-c2cc(-c3ccc(F)cc3)nc3c2COc2ccccc2-3)cc1,10.1%
8,O=C(NCc1ccco1)c1cc2sccc2n1Cc1ccc(F)cc1,-8.06%
9,COc1cc(CN2CCN(Cc3ccc(C)cc3)CC2)c([N+](=O)[O-])cc1OC,5.79%
10,C=CCn1c(=S)[nH]c2scc(-c3ccco3)c2c1=O,-62.9% (active)
11,Cc1cccc(C(CC(=O)NCC2(c3ccccc3)CCCC2)c2ccccc2)c1O (stereo unspecified),-31% (active)
12,O=C(CCn1c(=O)[nH]c2ccccc2c1=O)NCCCN1CCN(c2cccc(Cl)c2)CC1,-49% (active)
13,O=S(=O)(c1ccc2nc(NCc3ccccc3Cl)ccc2c1)N1CCCCC1,7.22%
14,COc1ccc(N2CCN(CCNC(=O)CCN3C(=O)COc4ccccc43)CC2)cc1,2.07%
15,Cc1ccccc1OCC(=O)Nc1c(C(=O)Nc2ccccc2F)oc2ccccc12,-7.86%
16,COc1ccccc1C(=O)NCCC(=O)NC(C)CCc1ccccc1 (stereo unspecified),-3.06%
17,Cc1cc2ccccc2n1CCNC(=O)c1ccc(F)cc1,-21.6%
18,Cc1ccccc1NC(=O)Cn1c(=O)n(Cc2ccco2)c(=O)c2ccc(C(=O)NC3CCCC3)cc21,-18.2%
19,CN1CCN(c2ccc([N+](=O)[O-])c(Sc3nc4ccccc4[nH]3)c2)CC1,-1.85%
20,CSc1ccccc1C(=O)Nc1cccc(C(C)=O)c1,-13.7%
21,CC1CCC(N2CC(=O)N(CCC3=CCCCC3)C(c3ccc(F)cc3)C2=O)CC1 (stereo unspecified),-13.9%
22,CN(C)CCCNC(=S)N1CCN(c2nc(-c3ccccc3)cs2)CC1,-48% (active)
23,O=C(Cc1c[nH]c2ccccc12)OCCOC(=O)Cc1c[nH]c2ccccc12,-32.2% (active)
24,CCC(=O)NC(NCC1CCCO1)C(Cl)(Cl)Cl (stereo unspecified),-13.3%
25,COc1ccc(O)c(C(=O)c2cnc3c(c2)c(-c2ccc(F)cc2)c(C#N)c(=O)n3C)c1,0.727%
26,CC(=O)c1ccc(NC(c2ccc(F)cc2)c2nnc(-c3ccccc3)o2)cc1 (stereo unspecified),-24.1%
